# Inconclusive results are not listed. Unmarked numbers belong to inactive results. Activity calls are given as the source filed them. The call rests on the fitted dose curve; in most records, active means well fitted inhibition curve with a large enough effect; inconclusive means small, poorly fitted or top-dose-only effect; inactive means flat fitted curve, though single readings scatter.
# Tested on: CP215
# Assay: qHTS profiling for inhibitors of Plasmodium falciparum proliferation (AID 504749); further: nearly all actives have a fitted effect of over 60% in size;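 on activity, negative = inhibition: 0% = DMSO vehicle and full inhibition = artemisinin control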
# Conditions: P. falciparum in erythrocytes, SYBR Green DNA, 72 h; series mostly up to 28.7 µM; activity, negative = inhibition: at the top concentration
# Outline: (§1)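 SYBR Green fluorescence (ex 485 nm, em 535 nm) reports parasite DNA after 72 h compound exposure of infected red cells at 0.3% parasitemia, 2.5% hematocrit; signal normalized to 0.29 uM artemisinin and vehicle wells.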
# Potency means the concentration at half of the fitted maximal effect.
Compound,"activity, negative = inhibition",Potency
CC(C)OC(=O)C(C(=O)OC(C)C)=C1SC=CS1,1.46%,
CC1=NN(c2ccccc2)C(=O)C1,-7.76%,
COC(=O)Nc1nc2ccc(Sc3ccccc3)cc2[nH]1,-0.278% [at 12.8 µM],
CCc1c2c(nc3ccc(OC(=O)N4CCC(N5CCCCC5)CC4)cc13)-c1cc3c(c(=O)n1C2)COC(=O)[C@]3(O)CC,2.45%,
Cc1noc(NS(=O)(=O)c2ccc(N)cc2)c1C,0.57%,
CN1CCN(c2c(F)cc3c(=O)c(C(=O)O)cn4c3c2OCN4C)CC1,-0.313%,
S=P(N1CC1)(N1CC1)N1CC1,1.55%,
CC[C@H](NC(C)C)[C@H](O)c1ccc(O)c2[nH]c(=O)ccc12,7.11%,
CC(C)(Sc1cc(C(C)(C)C)c(O)c(C(C)(C)C)c1)Sc1cc(C(C)(C)C)c(O)c(C(C)(C)C)c1,-0.627% [at 12.8 µM],
CCCc1cc(C(N)=S)ccn1,3.54%,
CCCN[C@H]1CCc2nc(N)sc2C1,-0.689%,
CC(C)(C#N)c1cc(Cn2cncn2)cc(C(C)(C)C#N)c1,3.53%,
COc1c(N2CCNC(C)C2)c(F)cc2c(=O)c(C(=O)O)cn(C3CC3)c12 (stereo unspecified),-18.2%,
O=C(O)c1cc(=O)[nH]c(=O)[nH]1,3.64%,
CCOc1cc(N)c(Cl)cc1C(=O)NCC1CN(Cc2ccc(F)cc2)CCO1 (stereo unspecified),,10700 nM (active)
CCC(C)(C)c1ccc(CC(C)CN2C[C@@H](C)O[C@@H](C)C2)cc1 (stereo partly specified),-1.33%,
CN(C)c1ccc(C(=C2C=CC(=[N+](C)C)C=C2)c2ccc(N(C)C)cc2)cc1,,1510 nM (active)
CCc1cc(C(N)=S)ccn1,-3.17%,
Cc1nnc(NS(=O)(=O)c2ccc(N)cc2)s1,12.8%,
CCN(C)C(=O)Oc1cccc([C@H](C)N(C)C)c1,1.72%,
CNC1CCCN(c2c(F)cc3c(=O)c(C(=O)O)cn(C4CC4)c3c2OC)C1 (stereo unspecified),2.44%,
COc1cc(NCc2ccc3nc(N)nc(N)c3c2C)cc(OC)c1OC,,675 nM (active)

# Tested on: CP217
# Assay: as above
# Conditions: P. falciparum in erythrocytes, SYBR Green DNA, 72 h; series mostly up to 28.7 µM; activity, negative = inhibition: at the top concentration
# Outline: as §1
Compound,"activity, negative = inhibition",Potency
Cn1nnc2c(C(N)=O)ncn2c1=O,-2.1%,
CC(C)OC(=O)C(C(=O)OC(C)C)=C1SC=CS1,1.27%,
CC1=NN(c2ccccc2)C(=O)C1,-15.6%,
COC(=O)Nc1nc2ccc(Sc3ccccc3)cc2[nH]1,-1.38% [at 12.8 µM],
CCc1c2c(nc3ccc(OC(=O)N4CCC(N5CCCCC5)CC4)cc13)-c1cc3c(c(=O)n1C2)COC(=O)[C@]3(O)CC,-0.833%,
Cc1noc(NS(=O)(=O)c2ccc(N)cc2)c1C,-4.82%,
CN1CCN(c2c(F)cc3c(=O)c(C(=O)O)cn4c3c2OCN4C)CC1,-3.42%,
S=P(N1CC1)(N1CC1)N1CC1,0.769%,
CC[C@H](NC(C)C)[C@H](O)c1ccc(O)c2[nH]c(=O)ccc12,1.44%,
CC[C@H](C)C(=O)O[C@H]1C[C@@H](C)C=C2C=C[C@H](C)[C@H](CC[C@@H]3C[C@@H](O)CC(=O)O3)[C@H]21,-1.87%,
CC(C)(Sc1cc(C(C)(C)C)c(O)c(C(C)(C)C)c1)Sc1cc(C(C)(C)C)c(O)c(C(C)(C)C)c1,0.724% [at 12.8 µM],
Cc1ncc([N+](=O)[O-])n1CCO,-1.85%,
CCCc1cc(C(N)=S)ccn1,4.62%,
CCCN[C@H]1CCc2nc(N)sc2C1,-2.39%,
COC(=O)Nc1nc2ccc(C(=O)c3ccccc3)cc2[nH]1,5.46% [at 12.8 µM],
CC(C)(C#N)c1cc(Cn2cncn2)cc(C(C)(C)C#N)c1,0.74%,
COc1c(N2CCNC(C)C2)c(F)cc2c(=O)c(C(=O)O)cn(C3CC3)c12 (stereo unspecified),-11.4%,
O=C(O)c1cc(=O)[nH]c(=O)[nH]1,2.78%,
CNS(=O)(=O)Cc1ccc2[nH]cc(CCN(C)C)c2c1,-1.76%,
CCOc1cc(N)c(Cl)cc1C(=O)NCC1CN(Cc2ccc(F)cc2)CCO1 (stereo unspecified),,4470 nM (active)
CCC(C)(C)c1ccc(CC(C)CN2C[C@@H](C)O[C@@H](C)C2)cc1 (stereo partly specified),-20.3%,
CN(C)c1ccc(C(=C2C=CC(=[N+](C)C)C=C2)c2ccc(N(C)C)cc2)cc1,,251 nM (active)
COc1ccc(C(=O)CC(=O)c2ccc(C(C)(C)C)cc2)cc1,-0.283%,
CCc1cc(C(N)=S)ccn1,-0.942%,
NC(=O)N1c2ccccc2CC(=O)c2ccccc21,-6.31%,
Cc1nnc(NS(=O)(=O)c2ccc(N)cc2)s1,2.73%,
CCN(C)C(=O)Oc1cccc([C@H](C)N(C)C)c1,-2.11%,
CNC1CCCN(c2c(F)cc3c(=O)c(C(=O)O)cn(C4CC4)c3c2OC)C1 (stereo unspecified),-13.4%,
COc1cc(NCc2ccc3nc(N)nc(N)c3c2C)cc(OC)c1OC,,282 nM (active)
